Drawing on PubChem BioAssay (EPA / NIEHS), this text covers outcome and AC50 for 40 compounds.

Calls of active or inactive are those of the source. Rule for the calls: active = hit-call score of the fitted dose curve at least 0.9, where 1 is the maximum; inactive = score below 0.9.

Hepatocyte nuclear factor 3-beta (Homo sapiens), sequence (Q9Y261 whole entry, looked up): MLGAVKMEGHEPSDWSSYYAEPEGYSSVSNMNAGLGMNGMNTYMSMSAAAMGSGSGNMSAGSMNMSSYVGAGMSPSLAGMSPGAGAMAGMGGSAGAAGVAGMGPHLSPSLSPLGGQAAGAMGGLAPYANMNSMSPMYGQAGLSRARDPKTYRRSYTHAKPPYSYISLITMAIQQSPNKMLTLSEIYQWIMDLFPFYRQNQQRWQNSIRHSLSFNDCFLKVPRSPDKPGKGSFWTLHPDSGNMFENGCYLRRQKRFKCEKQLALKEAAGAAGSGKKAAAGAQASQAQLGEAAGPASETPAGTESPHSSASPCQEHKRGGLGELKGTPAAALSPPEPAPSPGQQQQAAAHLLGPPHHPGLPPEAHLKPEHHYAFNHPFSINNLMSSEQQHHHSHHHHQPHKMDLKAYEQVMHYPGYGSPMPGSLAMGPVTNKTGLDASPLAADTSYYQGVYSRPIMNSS

The test addresses Hepatocyte nuclear factor 3-beta (Homo sapiens) (UniProt Q9Y261). Description: ATG_FoxA2_CIS: Attagene CIS-FACTORIAL HepG2 Assay for human Forkhead box A2 (FOXA2) (AID 2282942). The following applies: HepG2 cis-reporter transcription factor activity, 24 h; actives raise or lower the signal. The procedure:
ATG_CIS is a cell-based, multiplexed-readout assay that uses HepG2, a human liver cell line, with measurements taken at 24 hours after chemical dosing in a 24-well plate.ATG_FoxA2_CIS is one of 52 assay component(s) measured or calculated from the ATG_CIS assay. It is designed to make measurements of mRNA induction, a form of inducible reporter, as detected with fluorescence intensity signals by Reverse transcription polymerase chain reaction (RT-PCR) and Capillary electrophoresis technology.Data from the assay component ATG_FoxA2_CIS was analyzed into 1 assay endpoint. This assay endpoint, ATG_FoxA2_CIS, was analyzed with bidirectional fitting relative to DMSO as the negative control and baseline of activity. Using a type of inducible reporter, measures of mRNA for gain or loss-of-signal activity can be used to understand the reporter gene at the transcription factor-level as they relate to the gene FOXA2. Furthermore, this assay endpoint can be referred to as a primary readout, because this assay has produced multiple assay endpoints where this one serves a reporter gene function. To generalize the intended target to other relatable targets, this assay endpoint is annotated to the dna binding intended target family, where the subfamily is forkhead box protein.
Human liver HepG2 cells are transiently transfected with multiple reporter transcription units (MRTUs) in 6-well plates using FuGene 6 reagent (Roche; 3 ml FuGene/1 mg DNA). The MRTU constructs are regulated by a cis-regulating element (promoter). […] A major difference between the CIS and TRANS system is that in CIS activities of endogenous TFs are measured, whereas the TRANS assay evaluates changes in activities of exogenous, chimeric NR-Gal4 proteins. […] At the end of 24 hour incubation, total RNA was isolated using TriZol reagent (Invitrogen). The isolated RNA is then reverse-transcribed using oligo(dT) primer and Mo-MLV reverse transcriptase (Invitrogen) with DNAse I (Ambion) treatment for 30 min. The one-tenth of the produced cDNA was amplified by PCR using Taq DNA polymerase (Invitrogen) and two reporter sequence-specific primers. The PCR products were fluorescently labeled by primer extension with 6-arboxyfluorescein (6-FAM) 5'-labeled reporter sequence-specific primer (2 min at 95 C, 20 s at 68 C and 10 min at 72 C) and these products were digested with 5U of HpaI (New England Biolabs) for 2h at 37 C. The fragments were purified using Qiaquick PCR columns (Qiagen), analyzed on an ABI 3130xL genetic analyzer (Applied Biosystems) with peak positions identified by using a set of X-rhodamine (ROX)-labeled MapMarker1000 molecular weight standards (BioVentures). The raw capillary electrophoresis data was processed using Attagraph software (Attagene).
As to `CCCc1ccc(O)cc1`, the result was inactive.
Consider `CC/C=C\CCCCO`, for which the outcome was inactive.
Consider `CCCCOCCOCCOCCO`, for which the outcome was inactive.
In the case of `C=CC(=O)OCC(CO)(COC(=O)C=C)COC(=O)C=C`, the AC50 was 123 µM (active).
Consider `C=C(C)C(N)=O`, for which the call was inactive.
In the case of `CC(=O)OC/C=C(C)/C=C/C=C(C)/C=C/C1=C(C)CCCC1(C)C`, the outcome was inactive.
With `CCOC(=O)CCCCCCCCC(=O)OCC`, the outcome was inactive.
For `CC(C)Cc1ccc(C(C)C(=O)O)cc1` (stereo not given), the call was inactive.
On to `CC(=O)c1ccc2ccccc2c1`, for which the outcome was inactive.
As for `O=C(OCc1ccccc1)c1ccccc1O`, the outcome was inactive.
On the same count and under the same terms, the result for `CCCCCCCCCO` reads “inactive”.
As for `OCCN1CCOCC1`, the compound was classed as inactive.
Turning to `CCC=C(C)C=O`, the result was inactive.
The same measure, in the same setting: to `CCCCC(CC)COCCO` (stereo not given) belongs “inactive”; to `CC1(C)CC(=O)CC(C)(C)N1`, “inactive”.
Consider `CCCCCCCCCOS(=O)(=O)O`, for which the call was inactive.
For `CC(=O)c1cccnc1`, the compound was classed as inactive.
Take `CCCc1ccc(N)cc1`: the call was inactive.
For `COc1ccc(OC)cc1`, the outcome was inactive.
With `CC(=O)c1ccc(C)cc1`, the compound was classed as inactive.
For the compound `O=C(O)c1ccco1`, the result was inactive.
Still for that read-out and setting: the result for `CN(C)C(=O)Nc1ccccc1` reads “inactive”.
Regarding `O=C(O)CS`, the compound was called inactive.
Consider `COc1ccccc1NC(=O)CC(C)=O`, for which the call was inactive.
On to `CCCCCCCCCCCCCCCCCC(=O)OCCCCCCCCCCCCCC(C)C`, for which the outcome was inactive.
`CCOC(=O)C(=O)OCC`: the outcome was inactive.
Regarding `O=c1cc[nH]cc1`, the outcome was inactive.
In the case of `O=c1cc(-c2ccc(O)cc2)oc2cc(O)cc(O)c12`, the call was inactive.
Turning to `CCCO[Si](OCCC)(OCCC)OCCC`, the result was inactive.
With `COc1cc(OC)c2ccc(=O)oc2c1`, the call was inactive.
As for `[Na+]`, the result was inactive.
For `CC(=O)Nc1cc(S(=O)(=O)O)cc2cc(S(=O)(=O)O)c(N=Nc3ccccc3)c(O)c12`, the outcome was inactive.
Consider `CCCCCCCOC(C)=O`, for which the compound was classed as inactive.
`Cc1ccccc1S`: the compound was classed as inactive.
On the same count and under the same terms, to `OC[C@@H](O)[C@H](O)[C@@H](O)[C@@H](O)CO` belongs “inactive”; to `CCCCCCC(C)O` (stereo not given), “inactive”; to `NC(=O)c1c(Cl)cccc1Cl`, “inactive”.
As to `O=C1OC2(c3ccc(O)cc3Oc3cc(O)ccc32)c2ccccc21`, the compound was classed as inactive.
Turning to `COC(=O)C(C)Oc1ccc(Oc2ncc(C(F)(F)F)cc2Cl)cc1` (stereo not given), the outcome was inactive.
`COc1ccc2[nH]cc(CCNC(C)=O)c2c1`: the result was inactive.
